About 8,600 (12%) of roughly 69,000 compounds showed an effect of 50% or more. The entries come from a sample that favours strong results as a whole.
test system: Plasmodium berghei; test: Screen against P. berghei liver stage (PbLuc), transformed with Luciferase, at 10uM; type: functional, HepG2; conditions: tested at 10 uM

SMILES | INHIBITION [%]
CC(C)[C@H](N)C(=O)N1CCSc2ccccc2C1 | -20.5
CCN(CC)C(=O)Cn1cc(C(=O)NCCc2nc(C)c(C)s2)nn1 | 39
COc1ccc(COCC(O)CN2CCC(c3ccn[nH]3)CC2)cc1 (stereo not drawn) | 44.1
CC(C)(N)C(=O)N1CCCC1c1cncc(Oc2ccccc2)n1 (stereo not drawn) | 26.3
Cc1noc(C)c1-c1nc(NCCN(C)C)ncc1-c1cnccn1 | -56.2
Cn1ccnc1CN1CCCC(Cc2ccnc3ccncc23)CC1 (stereo not drawn) | 29.3
O=C(Nc1cccc(F)c1)C1CCCN1c1nccs1 (stereo not drawn) | 7.75
Cc1n[nH]cc1CNCc1ccnc(OCC(F)(F)F)c1 | 28.5
Cc1csc(CN2CC[C@H]3C[C@H](C)O[C@@H]3C2)n1 | 15.4
CCC(=O)N1CCC(c2nc(N3CCOCC3)ncc2S(C)(=O)=O)CC1 | 36
CCNC(=O)C1CCN(Cc2ccc(C(=O)Nc3cnns3)cc2)C1 (stereo not drawn) | 12.2
CN(CC(=O)Nc1cc(CC2CCCCC2)n[nH]1)S(C)(=O)=O | -37
COC(=O)c1cccnc1N1CCC(Oc2cccc(F)c2)CC1 | 58.4
Cc1csc([C@@H]2C[C@@H]3CCN(Cc4cnn(C)c4)C[C@H]3O2)n1 | -3.19
CN(Cc1noc(C2CC2)n1)C1CCN(Cc2ncc[nH]2)C1 (stereo not drawn) | 3.1
COc1nn(C)cc1C(=O)N1CCC(c2nnc(C(C)C)o2)CC1 | 37.5
Cc1nc(C(Cc2ccsc2)NC(=O)CN2CCOCC2)sc1C (stereo not drawn) | 30.45
Cc1nn(C)c(C)c1OCC(=O)NCC(O)c1ccccc1F (stereo not drawn) | 57.5
COC[C@]12COC[C@H]1CN(Cc1ccc3c(c1)OCO3)C2 | 35.8
Cc1nc(CN2CCOCC3(CCN(c4cccnc4)CC3)C2)cs1 | 14.4
Cc1csc2ncc(-c3ccnc(N4CCC[C@H](C(N)=O)C4)n3)c(=O)n12 | 64.9
CCN(Cc1cnc(C)cn1)C1CCN(c2ccccc2)C1=O (stereo not drawn) | 15.2
COc1ccc(-n2cccn2)c(CN2CCOCC(CN(C)C)C2)c1 (stereo not drawn) | 15.2
Cc1c[nH]c(CN(C)c2nc(C3CCCC3)nc3c2cnn3C)n1 | 60.1
CCN(CC)CCNC(=O)CCc1c(C)nn(-c2ccc(Cl)cc2)c1C | 63.9
COc1cccc(C(=O)NC(c2ccccn2)C2CCC(CN)CC2)c1 (stereo not drawn) | 41.2
CC(C)n1ncc2c1NC(=O)CC2c1ccccc1Cl (stereo not drawn) | 9.32

SMILES | INHIBITION [%]
CCNc1ncc(C(=O)NCc2csc(C)n2)cn1 | 35.4
CN1CCN(C(=O)C2CCCN(c3cccnn3)C2)CC1 (stereo not drawn) | 42.4
Cc1ccc(C(C)N(C)CCS(=O)(=O)CCC(N)=O)cc1 (stereo not drawn) | 56.3
Cc1nsc(N2CCN(C(=O)Nc3cccc(F)c3)CC2)n1 | 68.3
N[C@@H]1CCC[C@@H](Oc2ccc(F)cc2Oc2ccccc2)[C@@H]1O | 54.4
CC(C)CN1CCC2(COCc3cnc(-c4ccccc4)nc32)C1 (stereo not drawn) | 69.3
COc1nn(C)c2c1CCCN(C(=O)COc1ccccc1)C2 | -15.7
Cc1cc(-n2c(C)cn(CN(C)CC3CC3)c2=O)no1 | -8.9
O=C(c1cscn1)N1CCc2ncc(Cn3cncn3)n2CC1 | 38.1
c1cncc(N2CCC(c3ccncc3)CC2)c1 | 26.221
CC(C)OCCN1CCN(C(C)c2nc(C3CC3)no2)CC1 (stereo not drawn) | 33.6
O=C([C@@H]1C[C@@H]2CCN(CCc3ccccc3)C[C@H]2O1)N1CCCC1 | 50
O=C(CCn1cnnn1)N1CCCC(CO)(CCc2ccccc2)C1 (stereo not drawn) | 39.8
Cc1nccc(N(C)Cc2ncc(-c3ccccc3C(=O)O)s2)n1 | 1.635
O=C(O)CCc1cc2n(n1)CCCN(C(=O)c1ccc(F)cc1F)C2 | -13.5
Cn1nnc2c1C(COCc1ccccn1)CN(C(=O)c1ccsc1)C2 (stereo not drawn) | 1.9
O=c1c(=CS(=O)(=O)Nc2ccccc2)[nH]c(=O)n2cccc12 | -63.5
CCc1noc(CN2CCN(Cc3cccs3)CC2)n1 | 3.73
CC(C)Cc1nnc(NCc2ccsc2)o1 | -54.5
C1CCC(CNC2CCCN(Cc3noc(C4CC4)n3)C2)C1 (stereo not drawn) | 7.43
CCC(=O)N1CCC(O)(c2ncc(OC)nc2OC)CC1 | 0.0932
CN1C(=O)CCCC12CCCN(C(=O)c1ccc3c(c1)OCO3)C2 (stereo not drawn) | -36.8
COc1cccc(-c2ccc3nc(C4CCN(C(C)=O)CC4)nn3c2)c1 | 56.4
CCOC(=O)C1CC2(CCCC2)N2CCC(=O)N12 (stereo not drawn) | 0.284
CCOCC(O)CN1CCN(C(=O)c2cc(C)ccc2F)CC1 (stereo not drawn) | -59.4
CCN(CC)CCCC(C)NC(=O)c1cccnc1-n1cccn1 (stereo not drawn) | -7.13
